According to PubChem BioAssay (NCI):
Compounds without any hit were thinned out: in the full panel of roughly 83,000, 20% have a hit.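 In brief: 96-well plates, 48 h treatment, single concentration, percent growth endpoint.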 Unmarked numbers belong to inactive results. Active and inactive are the calls of the source. How the source made its calls: active means growth percent below 10; inactive means the rest.

Assays:
Test in all cases: NCI-60 one-dose screen, 48 h (100 = growth as untreated, 0 = no growth, -100 = all killed)
Conditions in all cases: 10 µM
HT29 colon = system: HT29 colon
SNB-75 CNS = system: SNB-75 CNS
SNB-19 CNS = system: SNB-19 CNS
U251 CNS = system: U251 CNS
PC-3 prostate = system: PC-3 prostate
SK-MEL-5 melanoma = system: SK-MEL-5 melanoma
UACC-62 melanoma = system: UACC-62 melanoma
LOX IMVI melanoma = system: LOX IMVI melanoma
SK-MEL-28 melanoma = system: SK-MEL-28 melanoma
SK-MEL-2 melanoma = system: SK-MEL-2 melanoma
EKVX NSCLC = system: EKVX NSCLC
SN12C renal = system: SN12C renal
UO-31 renal = system: UO-31 renal
TK-10 renal = system: TK-10 renal
ACHN renal = system: ACHN renal
CAKI-1 renal = system: CAKI-1 renal
A498 renal = system: A498 renal
MOLT-4 leukemia = system: MOLT-4 leukemia
SR leukemia = system: SR leukemia
CCRF-CEM leukemia = system: CCRF-CEM leukemia

Structure (SMILES)	growth (HT29 colon)	growth (SNB-75 CNS)	growth (SNB-19 CNS)	growth (U251 CNS)	growth (PC-3 prostate)	growth (SK-MEL-5 melanoma)	growth (UACC-62 melanoma)	growth (LOX IMVI melanoma)	growth (SK-MEL-28 melanoma)	growth (SK-MEL-2 melanoma)	growth (EKVX NSCLC)	growth (SN12C renal)	growth (UO-31 renal)	growth (TK-10 renal)	growth (ACHN renal)	growth (CAKI-1 renal)	growth (A498 renal)	growth (MOLT-4 leukemia)	growth (SR leukemia)	growth (CCRF-CEM leukemia)
Nc1ncn([C@@H]2O[C@H](CO)[C@@H](O)[C@H]2O)c(=O)n1	19.9%	20.3%	46.6%	19.6%	31%	48.3%	12.5%	-9.93% (active)	34.8%	-21.5% (active)	107%	14.8%	15%	40.5%	11.8%	22.3%	28.5%	33.6%	7.12% (active)	–
CCCCN(CCCC)c1cc(C(=O)CCCCCN)c2ccccc2n1	-38% (active)	105%	105%	-77.9% (active)	-93.2% (active)	98.3%	105%	-18% (active)	118%	87.9%	24%	89.7%	-21.9% (active)	82.6%	85.5%	-45.4% (active)	–	-61.5% (active)	-69.3% (active)	-70.4% (active)
CCCCCCCCCCCCCC[n+]1ccc(C(N)=O)cc1	-28.2% (active)	-24.8% (active)	-58.5% (active)	-100% (active)	-23.3% (active)	-82.8% (active)	0.667% (active)	-48.9% (active)	43.3%	-32.4% (active)	1.08% (active)	8.7% (active)	50.7%	-65.2% (active)	65.6%	15.6%	52.3%	-34.8% (active)	-15.8% (active)	–
COc1cc(/C=N/NC(=O)c2ccccc2Nc2ccnc(C(F)(F)F)c2)ccc1O	118%	94.1%	93.2%	106%	111%	106%	115%	114%	118%	113%	106%	122%	98.1%	147%	111%	-21.2% (active)	116%	-89.5% (active)	-48.1% (active)	–
O=C1/C(=C\c2cn(C(=O)c3ccc(Cl)cc3)c3ccccc23)c2ccccc2N1C(=O)c1ccc(Cl)cc1	70.4%	54.4%	98.2%	74.2%	65.7%	74.9%	88.9%	67.2%	103%	49.8%	70.7%	80.8%	64.4%	55.3%	63.3%	73.8%	81.1%	61.5%	56.1%	–
Clc1cccc(-c2nc(-c3cccs3)no2)c1	106%	81.5%	104%	90.3%	103%	90.1%	89.8%	93.1%	115%	116%	85.4%	97.1%	74.1%	110%	96.3%	103%	93.1%	86.3%	85.7%	78.3%
NC1=NC(=O)C(c2ccccc2)(c2ccccc2)S1	106%	107%	105%	99.4%	103%	110%	98.2%	101%	101%	101%	107%	106%	73.9%	100%	107%	114%	106%	97.5%	94.8%	97.1%
COc1cc(-c2nnc(-c3c(-c4ccc(F)cc4)nc4ccccn34)o2)cc(OC)c1OC	84.3%	2.43% (active)	78.4%	59.5%	90.7%	63.3%	89.9%	69.7%	87.5%	106%	97%	68.2%	62.9%	89.7%	51.8%	91.3%	62.7%	89.6%	25.3%	89.1%
O=[N+]([O-])c1cccc(N=Cc2ccc3c(c2)OCO3)c1	105%	96.7%	130%	97.1%	106%	111%	105%	91.4%	117%	98.1%	104%	101%	76.7%	106%	122%	98.3%	118%	89.7%	102%	97%
Cc1nc2oc3ccccc3c(=O)c2cc1C(=O)NCc1ccccc1	94.1%	80.9%	84.9%	64.7%	90.9%	81%	31.1%	55.9%	78.5%	9.34% (active)	69.3%	99%	63.3%	87.6%	63.3%	52%	–	66.7%	69.7%	76.9%
CN(C)CCOc1nc2ccccc2c2c1-c1ccc(Cl)cc1C2=O	-33.8% (active)	-63.8% (active)	14.9%	0.224% (active)	2.76% (active)	-91.6% (active)	-39.5% (active)	-37.1% (active)	-49.9% (active)	-9.67% (active)	-1.93% (active)	11.3%	-33.1% (active)	-16.4% (active)	10.1%	-13.7% (active)	25.2%	1.17% (active)	-6.41% (active)	2.75% (active)
COc1ccc(OC)c2c1C(=O)CC2C (stereo unspecified)	108%	93%	99.6%	100%	97.5%	94.4%	96.4%	100%	101%	121%	98.7%	99.3%	83.7%	118%	113%	97.6%	–	112%	113%	101%
CCCCCCCCCCCCC1C/C=C\CCCC(=O)O1 (stereo unspecified)	107%	102%	110%	109%	112%	109%	108%	113%	126%	111%	94%	119%	93.1%	113%	104%	113%	128%	37.4%	-18.4% (active)	–
CN(C)CCNC(=O)c1cccn2c(=O)c3cc4ccccc4cc3nc12	-60.7% (active)	-72.7% (active)	17.6%	-11.1% (active)	-16.6% (active)	-20.3% (active)	-56% (active)	1.07% (active)	-25.8% (active)	-65.9% (active)	16.1%	7.89% (active)	18.2%	-29% (active)	14.7%	-2.45% (active)	-56.7% (active)	-27.2% (active)	-29.9% (active)	–
CCN(CC)CCOc1nc2cc(OC)c(OC)cc2c2c1-c1ccc(OC)cc1C2=O	40.4%	56.5%	73.4%	60%	81.8%	91%	78.9%	30.4%	112%	74.2%	98.6%	80.7%	47.7%	105%	56%	35.7%	96.6%	9.28% (active)	-29.6% (active)	22.4%
COc1ccc2c(c1)C(=O)c1c-2c(OCCN(C)C)nc2ccccc12	12.2%	47.2%	42.9%	21.1%	47.2%	37.4%	52.4%	-41.8% (active)	64.9%	16.5%	44.7%	34.7%	-4.51% (active)	43.3%	9.68% (active)	14.6%	65.8%	4.41% (active)	1.16% (active)	20.9%
